Measurements from PubChem BioAssay AID614 (Sanford-Burnham Center for Chemical Genomics, 2007).
Among all 21,000 compounds or so, fewer than 10 were called active.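 How the source made its calls: active means inhibition above 50% at the 20 µM single-dose screen; inactive means the rest.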 A selection follows.

biological target: Alkaline phosphatase, tissue-nonspecific isozyme (Homo sapiens) (UniProt P05186); experiment: blockers of alkaline phosphatase TNAP activity – biochemical, colorimetric, phosphate release readout, primary screen (AID 614); details: purified TNAP, pNPP, malachite green phosphate absorbance; at 20 µM; hits give high values
Sequence (P05186 whole entry, looked up): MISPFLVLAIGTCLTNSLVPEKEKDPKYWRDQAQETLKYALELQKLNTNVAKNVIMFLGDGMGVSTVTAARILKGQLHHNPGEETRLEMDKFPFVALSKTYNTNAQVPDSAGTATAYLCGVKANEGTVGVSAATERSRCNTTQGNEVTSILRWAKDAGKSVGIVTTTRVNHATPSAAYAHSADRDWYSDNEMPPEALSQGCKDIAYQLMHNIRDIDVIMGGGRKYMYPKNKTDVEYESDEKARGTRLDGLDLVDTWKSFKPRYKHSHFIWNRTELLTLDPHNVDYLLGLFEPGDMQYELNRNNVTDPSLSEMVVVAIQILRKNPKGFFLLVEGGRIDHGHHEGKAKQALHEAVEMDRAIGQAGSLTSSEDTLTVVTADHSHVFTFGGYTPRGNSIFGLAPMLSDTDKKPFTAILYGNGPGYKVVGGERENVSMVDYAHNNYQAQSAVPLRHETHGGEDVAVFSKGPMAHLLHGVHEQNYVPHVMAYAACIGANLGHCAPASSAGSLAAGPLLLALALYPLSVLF

inhibition, inactive:
CC1CCN(C(=O)Cn2cc(C(=O)c3ccco3)c3ccccc32)CC1 14.2%
O=C(c1ccccc1)N1CCN(C(=O)N2CCCCC2)CC1 -5.7%
CC1C(c2ccccc2)=[N+]([O-])C2(CCCC2)N1O (stereo unspecified) 12.6%
Cc1nonc1OCCn1nnnc1N 8.7%
O=C(OC(C(=O)NC1CCCC1)c1ccc(F)cc1)c1ccno1 (stereo unspecified) 0%
CCc1ccccc1NC(=O)CSc1nnc([C@@H](NC(=O)OC(C)(C)C)C(C)C)o1 4.3%
CC1OC2C(OC1C)N(S(C)(=O)=O)CCN2S(C)(=O)=O (stereo unspecified) 10%
O=C(CCN1C(=O)c2ccccc2C1=O)Nc1ccncc1 7.9%
CCOC(=O)CSc1nc2sc3c(c2c(=O)[nH]1)CC(C)(C)OC3 -12.8%
COc1ccc(-c2cc(C(F)(F)F)n3nc(C(=O)N4CCOCC4)c(Cl)c3n2)cc1 6%
C=C(Br)Cn1c(CCCC)nc2ccccc21 0%
COc1ccc(Br)cc1/C=N/n1c(C)nnc1C 8.2%
CCC(=O)Nc1sc(C(=O)N2CCCCC2)c(C)c1C#N -23.7%
CCCCNc1nc2ccccc2nc1NS(=O)(=O)c1cccs1 1.2%
COc1cc(C2C(C(=O)c3sc(C)nc3C)=C(O)C(=O)N2CCN(C)C)cc(OC)c1OC (stereo unspecified) 13%
Cc1cc(C)c(C#N)c(SCc2ccccc2C(=O)O)n1 -0.3%
CCCCc1nc2ccccc2c(=O)n1NC(=O)c1c(O)c2cccc3c2n(c1=O)CC3 4.4%
Cc1ccc2cc(C#N)c(SCC(=O)NCC3CCCO3)nc2c1C (stereo unspecified) 8.6%
COc1ccc2c(c1OC)C(=O)OC2c1c(O)nc(SC)n(-c2ccccc2)c1=O (stereo unspecified) -0.7%
Cc1ccc2c(NC(=O)C3CC3)cccc2n1 9.9%
O=c1c(F)cn(C2CCCO2)c(=O)n1Cc1ccccc1Cl (stereo unspecified) 7.7%
COCCNC(=O)c1ccccc1-c1nc(-c2ccccc2Cl)no1 1.6%
Cc1cc(C)nc(N(C#N)CC(=O)Nc2ccccc2)n1 -15.3%
CCCCNC(=O)CSc1nccn1Cc1ccccc1 10.7%
CCC(C)NC(=O)N[C@@H](CCSC)C(=O)O (stereo partly specified) 8.1%
O=C(Nc1cnccn1)c1cccnc1 6.7%
COc1ccc(-c2n[nH]c(C)c2-c2ccc(OC)c(OC)c2)c(O)c1 7.2%
c1nc(COc2nsnc2N2CCOCC2)cs1 5.5%
Cc1cc2ccccc2n2c(SCC(=O)N3CCN(C(=O)c4ccco4)CC3)nnc12 12.5%
CC(=O)Nc1cccc2c1[n+]([O-])c(C)c(C)[n+]2[O-] 2.9%
N#CCCN(CCC#N)c1nnc(-c2ccccc2)s1 0%
COc1ccc(Cn2cccc(NC(=O)Nc3ccc(C#N)cc3)c2=O)cc1 10.4%
CCOC(=O)CNC(=O)CSc1nnc(COc2ccc(Cl)cc2)n1CC 10.6%
CCc1nnc(NC(=O)c2nc3nccc(C)n3n2)s1 -4.2%
CNC(=O)c1cc2c(ccc3ccccc32)oc1=N 5.2%
CCN(c1ccccc1)S(=O)(=O)c1cccc(C(=O)O)c1 1.1%
CN(C)c1nc2n(c(=O)n1)CCO2 -3%
COc1ccccc1NC(=O)C1=C(C)NC2=C(C(=O)CCC2)C1c1ccc(C)o1 (stereo unspecified) -1.3%
C=CCc1cccc2cc(C(=O)N3CCN(C(=O)OCC)CC3)c(=O)oc12 5.5%
CC1Cc2ccccc2N1C(=O)CSc1nnc(-c2ccc(S(=O)(=O)N3CCCCC3)cc2)o1 (stereo unspecified) 12.2%
O=c1oc2c(CN3CCCCC3)c(O)ccc2c2c1CCCCC2 8.2%
CCn1c(SCC(=O)Nc2cc(C)c(Cl)cc2OC)nnc1-c1ccco1 10.5%
O=C(NC1CCCCC1)n1c(=O)oc2cc(S(=O)(=O)N3CCCCC3)ccc21 6.7%
Cn1c(SCC(=O)OC2CCCCC2)nnc1-c1ccc(S(=O)(=O)N2CCCC2)cc1 10.3%
O=C(NCc1cn2ccsc2n1)Nc1cccc(Cl)c1 0.5%
CCC1(C)N(O)C(C)(C)C(c2ccc(OC)cc2)=[N+]1[O-] (stereo unspecified) 8.5%
CCc1c(O)nc(SCC(=O)N2CCCCC2)n(-c2ccccc2C)c1=O 2.1%
Cc1ccc(C(C(=O)NCc2ccco2)N(CC2CCCO2)C(=O)Cn2nnc3ccccc32)cc1 (stereo unspecified) 8.3%
CC(C)=C(NC(=O)c1ccco1)C(=O)NCCc1nc2ccccc2[nH]1 9.6%
O=C(O)CCC(=O)N(Cc1ccco1)c1nc(-c2ccccc2)cs1 7.9%
COC(=O)COc1ccc(S(=O)(=O)Nc2ccc(NC(C)=O)cc2)cc1 11.9%
CCc1cccc(C)c1NC(=O)CSc1nnc(-c2ccco2)n1N 7.1%
C/C(O)=C\c1nc(=O)c2c(C)cc(C)nc2n1-c1ccccc1 10.5%
COc1ccccc1N1CCN(C(=O)c2ccc(S(=O)(=O)N3CCCCC3)cc2)CC1 11.7%
Cc1ccc(C(C)C)c(OCc2nnc(SCC(=O)Nc3nccs3)n2C)c1 -5.7%
NC(=O)C1CCN(C2OC(=O)c3ccccc32)CC1 (stereo unspecified) 0%
O=C(CSc1nnnn1-c1ccc2c(c1)CCC2)Nc1ccc2c(c1)OCCO2 -0.8%
O=C(CNCCO)NC12CC3CC(CC(C3)C1)C2 0%
Cc1nc(NC(CC(C)C)C(=O)O)c2nc(C)oc2n1 (stereo unspecified) -15%
O=C1c2oc3ccc(Br)cc3c(=O)c2C(c2cccc(F)c2)N1CCO (stereo unspecified) 10.1%
CC(C)C(=O)N1CCN(CCN=CC2=C(O)CC(c3ccco3)CC2=O)CC1 (stereo unspecified) 2.1%
CCOC(=O)c1c(NC(=O)CSc2nnc(C)c(=O)[nH]2)sc2c1CCC2 10.5%
COC(=O)C(NC(C)=O)(Nc1nc2c(s1)CCCC2)C(F)(F)F (stereo unspecified) 10.6%
CC1Cc2ccccc2N1C(=O)CSc1nc2ccccc2o1 (stereo unspecified) 14%
CCCn1c(SCC(N)=O)nnc1C(C)C 3.8%
COC(=O)CNC(=O)c1ccc2c(c1)S(=O)(=O)c1ccccc1C2=O 14.1%
O=C(Oc1ccccc1)c1ccc2nccnc2c1 8.8%
CC(Sc1nncs1)C(=O)NCc1ccc2c(c1)OCO2 (stereo unspecified) 18.9%
C=CCn1c(C2CC(=O)N(c3ccc(C)cc3)C2)nc2ccccc21 (stereo unspecified) 8.4%
c1ccc2c(CNn3cnnc3)cccc2c1 4%
O=c1cc(CSc2ccc(Cl)cc2)nc(N2CCOCC2)[nH]1 -11.8%
CCCc1nc2c3cnn(-c4cccc(Cl)c4)c3ncn2n1 -13.7%
Cn1c(=O)c2c(nc(OCc3cccnc3)n2Cc2ccccc2)n(C)c1=O 0%
O=C(CCCC(=O)N(CC(=O)NC1CCCC1)Cc1ccccc1Cl)Nc1ccccn1 10.7%
CC12C(=O)N(n3cnnc3)C(=O)C1C1C=CC2C1 (stereo unspecified) -18.4%
Cn1cnc2c1c(=O)n(Cc1c(Cl)cccc1Cl)c(=O)n2C 7.6%
COc1ccc(-n2c(C)nc3c(cnn3-c3ccccc3)c2=O)cc1 -8.2%
CC(=O)Nc1ccc(S(=O)(=O)N2CCCC2C(=O)O)cc1 (stereo unspecified) 10.8%
COCCn1nnnc1C(c1ccccc1Cl)N1CCN(c2ccccc2OC)CC1 (stereo unspecified) 8.5%
CC(Cc1cccs1)NC(=O)NC1CCCCC1 (stereo unspecified) 10%
CS(=O)(=O)N(CC(=O)N1CCN(c2cccc(Cl)c2)CC1)c1ccccc1 0%
O=C(CSc1nnc(-c2cccnc2)n1Cc1ccco1)c1ccc(Cl)cc1 8.1%
CCN1C(=O)/C(=C\N2CCN(c3ccccc3)CC2)SC1=S 10.1%
O=C(Nc1c(-c2ccccc2)nc2c(Br)cc(Br)cn12)c1ccco1 9.2%
Cc1ccc(C2(c3ccc(C)cc3)NC(=O)N(Cc3c(C)noc3C)C2=O)cc1 -2%
COC(=O)[C@H](C)NC(=O)Nc1ccc(OC(F)(F)F)cc1 4.2%
Cc1csc(NC(=O)CN2CCCCCC2)n1 14.8%
COc1ccc(-c2nc3n(c2Br)CCC3)cc1 0%
CCOC(=O)N1CCN(C(=O)C2CCN(S(C)(=O)=O)CC2)CC1 -0.3%
O=S(=O)(NCc1ccccn1)c1ccc(Br)s1 -2.3%
COCCNC(=O)CN(C(=O)CCC(=O)Nc1cc(C)on1)c1ccc(C)cc1C 14.4%
CN1CCN(S(=O)(=O)c2ccc(NC(=O)C3CCCO3)cc2)CC1 (stereo unspecified) 11.5%
C=CCNc1nc(C)nc(OC)n1 -2.9%
CCc1cc(=O)oc2cc(C)cc(OC(C)C(=O)O)c12 (stereo unspecified) 8.6%
O=S(=O)(O)c1nc2ccccc2n1Cc1ccc(Cl)cc1Cl 0%
CCNC(=O)CCc1nc(-c2ccc(C(C)(C)C)cc2)no1 2%
CC1(C)Oc2ccc(C(=O)N3CCOCC3)cc2N(CC(=O)Nc2ccccc2)C1=O -16.7%
COc1cccc(C2/C(=C(/O)c3ccc(F)cc3)C(=O)C(=O)N2CCN(C)C)c1 (stereo unspecified) 0.4%
Cc1cccc(N)c1SC1CCCCC1O (stereo unspecified) 9.2%
CC(C)(C)n1nnc(CCc2nnn(C(C)(C)C)n2)n1 0.3%
CCOC(=O)CSc1nnc(NC(=O)c2cccc(S(=O)(=O)N3CCCC3)c2)s1 9.6%
